Screening results (PubChem BioAssay)
An excerpt weighted towards active compounds, which were near 7.7% of everything screened.
HCMV inh – human cytomegalovirus inhibition. HFF cells, HCMV-luciferase reporter, 72 h; active compounds read low. 4.5% of 410,000 active. activity change, negative = inhibition, % at 57.5 µM; in the data active = activity change below about -60%; inconclusive = no clear call, values can overlap the other calls; inactive = above about -39%
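Luciferase read-out from HCMV-luciferase-infected HFFs (MOI 1 PFU/cell) 72 h post infection at 37C; compounds added after 16 h cell attachment; activity normalized between buffer-only basal and Salinomycin (10uM) inhibitor controls.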
FBPA Giardia inh – blocks Giardia fructose-bisphosphate aldolase activity. 0.71% of 290,000 active. purified Giardia FBPA. A8B2U2. AID 2451. Potency, µM (top dose mostly 59.6 µM), for the others: at the highest dose activity, negative = inhibition, hits mostly inhibitors; note: potency is the fitted concentration of half-maximal effect; nearly all actives have a fitted effect of over 55% in size
Target sequence (A8B2U2 whole entry, looked up): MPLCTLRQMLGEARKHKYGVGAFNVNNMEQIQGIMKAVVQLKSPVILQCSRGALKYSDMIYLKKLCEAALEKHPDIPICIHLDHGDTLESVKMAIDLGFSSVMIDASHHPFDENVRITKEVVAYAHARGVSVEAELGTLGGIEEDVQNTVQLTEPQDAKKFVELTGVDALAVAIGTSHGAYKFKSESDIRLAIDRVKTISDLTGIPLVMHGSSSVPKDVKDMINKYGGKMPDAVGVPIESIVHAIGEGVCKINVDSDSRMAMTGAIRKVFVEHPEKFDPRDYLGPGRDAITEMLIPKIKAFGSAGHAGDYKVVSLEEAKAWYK
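Giardia FBPA (40 nM reagent) was preincubated 10 min at RT with compound (up to 57.5 uM final), then substrate plus GAPDH/TPI/NAD/arsenate coupling system with diaphorase/resazurin was added; resorufin fluorescence (525/598 nm) was read after 20 min.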
Sm TGR block – S. mansoni TGR enzyme inhibition; purified TGR, DTNB reduction, TNB absorbance 405 nm; Potency, µM (series often up to 114 µM), for inactives: at the top dose activity change, negative = inhibition, hits mostly inhibitors; 3% of 360,000 active; Q962Y6; note: potency is the fitted concentration of half-maximal effect; nearly all actives have a fitted effect of over 60% in size
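First, TGR (20 nM dispensed) and NADPH were mixed with compound. Second, a 15 min room-temperature incubation followed. Third, further NADPH and then DTNB were added to start the reaction. Finally, TNB absorbance was monitored kinetically.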
RE007 growth inh – less growth of the S. pombe RE007 Vpr strain. AID 651644. S. pombe RE007 Vpr strain, BacTiter-Glo ATP luminescence, 24 h. Potency, µM (series often up to 92.2 µM), for inactives: top-dose activity change, negative = less growth, hits mostly inhibitors. 0.21% of 360,000 active; active = well fitted falling curve with a large enough effect; inconclusive = small, poorly fitted or top-dose-only effect; inactive = no such curve, though single readings can be large or run the other way; note: potency is the fitted concentration of half-maximal effect; nearly all actives have a fitted effect of over 50% in size
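Fission yeast RE007 carrying one integrated HIV-1 vpr copy, seeded at OD 0.01 in PMG+AL medium with 23 nL pinned compound. Grown 24 h at 30 degrees; viability read by BacTiter-Glo luminescence after 5 min.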
FMDV antiviral – foot and mouth disease virus antiviral activity; FMDV antiviral cell-based qHTS; Potency, µM (top dose mostly 57.9 µM), for inactives: top-dose activity change, negative = inhibition, usual class: inhibitors; 1.2% of 410,000 active; AID 1159524; calls by dose curve; tested in HEK293T cells; note: read-out not given here; potency is the fitted concentration of half-maximal effect; nearly all actives have a fitted effect of over 45% in size
TbPYK inhibitor – blocks Trypanosoma brucei pyruvate kinase; Potency, µM (titrated, usually from 76.8 µM), inactives show top-dose activity, negative = inhibition, usual class: inhibitors; TbPYK enzyme, Kinase-Glo Plus ATP luminescence, 45 min; Q57TT1; 0.12% of 410,000 active; note: potency is the fitted concentration of half-maximal effect; nearly all actives have a fitted effect of over 50% in size
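Luminescent Kinase-Glo Plus end-point after 45 min room-temperature reaction of T. brucei pyruvate kinase started with 130 uM ADP (final). Buffer TEA 50 mM pH 7.2 with KCl, MgCl2, BSA, Tween-20; titration-based qHTS with fitted concentration-effect curves.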
Active calls of the source: *; [ ] = another dose, or the depositor's remark. Unless noted, calls come from the whole dose curve; as a rule, active = well fitted curve in the direction sought with a large enough effect; inconclusive = small, poorly fitted or top-dose-only effect, or another doubt; inactive = no such curve, though single readings can be large; an effect the other way counts as inactive or inconclusive. % is set by controls: 0 for no effect and ±100 for the full control effect.

For O=C(CN1Cc2ccccc2OC(c2ccsc2)C1)NCC1OCCc2ccccc21 (stereo not given) the results were FMDV antiviral -0.4%.
`O=C(Nc1ccc([N+](=O)[O-])cc1)Nc1cnccn1` gave HCMV inh -81.2*, Sm TGR block -2.8%, RE007 growth inh -7.9%, FMDV antiviral -5.7% and TbPYK inhibitor -20.0%.
Screening Cc1cccc(OCCCn2c(=O)oc3ccc(C)cc32)c1 returned HCMV inh -80.3*, FBPA Giardia inh -6.1%, Sm TGR block 23.4%, RE007 growth inh 3.4%, FMDV antiviral -7.6% and TbPYK inhibitor 7.9%.
Cn1c(SCC(=O)N2CCCC2)nc2ccccc21 was read as HCMV inh -7.6, FBPA Giardia inh -3.5%, Sm TGR block 0.6%, RE007 growth inh -10.2%, FMDV antiviral 21.1% and TbPYK inhibitor 2.6%.
For CCC(=O)N1CCc2cc(CNC(=O)c3ccc(OC)cc3)ccc21 the results were HCMV inh -25.2, Sm TGR block -10.0%, FMDV antiviral 21.5% and TbPYK inhibitor 3.0%.
`O=C(NCc1cccs1)c1ccc2c(c1)N(Cc1ccccc1Cl)C(=O)c1ccccc1S2` gave HCMV inh -3.0, Sm TGR block 10.3%, FMDV antiviral -6.6% and TbPYK inhibitor -0.6%.
`O=S(=O)(c1ccc(-c2csc(-c3cccnc3)n2)cc1)N1CCCCC1` gave HCMV inh -62.2*, FBPA Giardia inh 0.4%, Sm TGR block -13.9%, RE007 growth inh 20.2%, FMDV antiviral inconclusive and TbPYK inhibitor -5.3%.
Screening CC(C)N1CCc2c(sc(NC(=O)c3cc4cc([N+](=O)[O-])ccc4s3)c2C(N)=O)C1 returned HCMV inh -94.7*, FBPA Giardia inh -24.0%, Sm TGR block 6.8%, RE007 growth inh -1.1%, FMDV antiviral -21.7% and TbPYK inhibitor -2.5%.
For COc1ccc(S(=O)(=O)N(CCc2ccccc2)CC(=O)Nc2cccc(OC)c2)cc1 the results were HCMV inh 28.4, Sm TGR block 2.3%, FMDV antiviral -10.2% and TbPYK inhibitor 6.4%.
`O=C(Nc1ccc(N2CCOCC2)cc1)c1ccc(Cl)c(S(=O)(=O)N2CCCCC2)c1` gave HCMV inh -62.5*, Sm TGR block -25.0%, RE007 growth inh 0.1%, FMDV antiviral inconclusive and TbPYK inhibitor 0.0%.
Screening O=C(NCCc1ccc(F)cc1)C(=O)NCC(c1cccs1)S(=O)(=O)c1ccccc1 (stereo not given) returned HCMV inh 0.0, Sm TGR block -5.5%, FMDV antiviral inconclusive and TbPYK inhibitor 1.4%[15.4 µM].
O=C(Nc1ccc(NC(=O)c2ccco2)cc1)c1ccco1 was read as HCMV inh -3.5, Sm TGR block -21.9%, RE007 growth inh -11.7%, FMDV antiviral 43.0% and TbPYK inhibitor -3.6%.
`CC(C)Cc1nc2cc(NS(=O)(=O)N(C)C)cc(C(=O)N3CCc4sccc4C3)c2n1C` gave FMDV antiviral 36.2%.
For COc1ccc(C(=O)Nc2ccc(-c3nc4ncccc4o3)cc2C)cc1Br the results were HCMV inh -25.3, Sm TGR block 1.1%, FMDV antiviral -18.0% and TbPYK inhibitor 0.9%.
For O=C(c1ccc(Cl)c(S(=O)(=O)N2CCCCC2)c1)N1CCN(c2ccccc2)CC1 the results were HCMV inh -76.6*, Sm TGR block -11.1%, RE007 growth inh -6.9%, FMDV antiviral inconclusive and TbPYK inhibitor 0.7%.
`CC(=O)N1c2ccc(S(=O)(=O)NCC3CCC(C(=O)Nc4cccc(F)c4)CC3)cc2CC1C` (stereo not given) gave HCMV inh -76.7*, Sm TGR block -1.6%, FMDV antiviral 20µM* and TbPYK inhibitor 5.7%.
`CCc1ccccc1NC(=O)Nc1cccc(F)c1` gave HCMV inh inconclusive, FBPA Giardia inh -8.1%, RE007 growth inh 14.3%, FMDV antiviral 0.0% and TbPYK inhibitor 5.9%.
`CCN(c1ccc(OC)cc1)S(=O)(=O)c1ccc2[nH]c(=O)ccc2c1` gave HCMV inh -17.4, Sm TGR block 0.5%, FMDV antiviral -24.6% and TbPYK inhibitor 4.7%.
For O=C(CCC(=O)OCC(=O)c1ccc(Cl)cc1)NC1CCCCC1 the results were HCMV inh -105.0*, Sm TGR block -21.1%, RE007 growth inh 2.3%, FMDV antiviral 9.6% and TbPYK inhibitor -5.3%.
Screening CCN(CC)c1nc2c(S(=O)(=O)c3ccccc3)nnn2c2ccc(Cl)cc12 returned HCMV inh -76.3*, Sm TGR block 0.8%, FMDV antiviral 10.9% and TbPYK inhibitor 3.1%.
COc1ccc(N2CCc3c(C)nc4c(OC)cccc4c32)cc1 was read as HCMV inh -66.0*, FBPA Giardia inh 0.2%, Sm TGR block -2.1%, RE007 growth inh 2.0%, FMDV antiviral 16.4% and TbPYK inhibitor 3.3%.
For Cc1sc2c(c1C)CN(C1CC(C)(C)NC(C)(C)C1)CN2C(=O)c1ccco1 the results were FBPA Giardia inh 0.2% and Sm TGR block 25.1µM*.
CC1=N/C(=C\c2ccc([N+](=O)[O-])cc2)C(=O)N1c1ccc(C)c(Cl)c1 was read as HCMV inh 0.0.
Screening CCc1ccc(OCc2ccccc2C(=O)Nc2ccc3nc(C)cc(N)c3c2)cc1 returned FBPA Giardia inh 0.9% and FMDV antiviral 0.0%.
Screening COc1ccccc1NC(=O)CSc1nc(-c2cccc(Cl)c2)nc2c1Cc1c(CO)cnc(C)c1O2 returned HCMV inh -9.0, Sm TGR block 20µM*, FMDV antiviral -24.6% and TbPYK inhibitor 1.0%.
For CCn1nc(C(=O)NCC(c2cccs2)N2CCOCC2)c2ccccc2c1=O (stereo not given) the results were HCMV inh -27.9, FBPA Giardia inh -5.8%, Sm TGR block 0.2%, RE007 growth inh 17.6%, FMDV antiviral 0.0% and TbPYK inhibitor 4.9%.
Cc1ccccc1C(=O)N1CCC2CC1c1cc(-c3ccc(F)cc3)ccc12 (stereo not given) was read as HCMV inh 12.4, RE007 growth inh 3.9%, FMDV antiviral 31.6µM* and TbPYK inhibitor 3.4%.
For CCN1CCN(CCNC(=O)c2ccc(/C=C3/Sc4ccccc4N(Cc4cccc(Cl)c4)C3=O)cc2)CC1 the results were HCMV inh -103.3*, FBPA Giardia inh 1.4%, Sm TGR block 5.9%, RE007 growth inh -1.4%, FMDV antiviral -27.0% and TbPYK inhibitor -6.9%.
`COc1ccc(-c2nc(CS(=O)(=O)CC(=O)Nc3ccc(Cl)cc3)c(C)o2)cc1` gave HCMV inh 50.3, FBPA Giardia inh 4.9%, Sm TGR block 35.5µM*, RE007 growth inh 2.7%, FMDV antiviral 20.7% and TbPYK inhibitor 0.6%.
